TMEM16A act: TMEM16A chloride channel activators or potentiators, primary screen, cell-based, HTS. Anoctamin-1 (Mus musculus), Q8BHY3. HEK293 TMEM16A/YFP-H148Q/I152L, iodide quench fluorescence; stronger effect = lower value. B-score at 10 µM. 340,000 compounds, 0.3% hits;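 active means fluorescence-ratio B-score plate-corrected deviation score at least 3 library SD below zero, with starting fluorescence score within 5 deviations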;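 further: channel opened by trigger with iodide after compound preincubation; score built on the fluorescence ratio of max minus min over baseline; more negative score means more quench and so TMEM16A activation or potentiation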
Target sequence (Q8BHY3 whole entry, looked up): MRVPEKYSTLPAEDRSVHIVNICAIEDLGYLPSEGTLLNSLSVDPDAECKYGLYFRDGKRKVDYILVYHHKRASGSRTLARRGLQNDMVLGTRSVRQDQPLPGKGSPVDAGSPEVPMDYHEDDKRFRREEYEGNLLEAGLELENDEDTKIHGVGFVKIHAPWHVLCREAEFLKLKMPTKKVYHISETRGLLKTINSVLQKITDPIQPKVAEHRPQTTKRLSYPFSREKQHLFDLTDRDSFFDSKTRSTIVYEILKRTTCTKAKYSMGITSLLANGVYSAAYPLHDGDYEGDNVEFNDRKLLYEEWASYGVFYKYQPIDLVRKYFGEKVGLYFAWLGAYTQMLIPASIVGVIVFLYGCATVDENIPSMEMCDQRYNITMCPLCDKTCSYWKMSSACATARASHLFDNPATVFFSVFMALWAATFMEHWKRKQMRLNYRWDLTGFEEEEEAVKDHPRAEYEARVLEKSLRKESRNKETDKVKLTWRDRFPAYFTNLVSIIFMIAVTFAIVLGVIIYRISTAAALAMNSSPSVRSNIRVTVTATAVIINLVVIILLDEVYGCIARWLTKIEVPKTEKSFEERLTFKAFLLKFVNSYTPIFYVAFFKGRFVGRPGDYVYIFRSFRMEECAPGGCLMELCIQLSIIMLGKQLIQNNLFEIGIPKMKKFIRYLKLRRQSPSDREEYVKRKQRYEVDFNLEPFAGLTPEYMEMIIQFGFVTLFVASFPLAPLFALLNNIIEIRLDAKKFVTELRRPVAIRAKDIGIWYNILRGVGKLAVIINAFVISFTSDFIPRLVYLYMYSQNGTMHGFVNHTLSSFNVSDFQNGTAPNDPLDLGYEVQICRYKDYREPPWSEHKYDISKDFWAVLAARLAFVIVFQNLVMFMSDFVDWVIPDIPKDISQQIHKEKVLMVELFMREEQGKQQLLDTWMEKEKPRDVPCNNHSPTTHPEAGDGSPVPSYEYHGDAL
CHT allo act: CHT positive allosteric modulators, primary screen, cell-based, membrane potential dye, choline EC20; High affinity choline transporter 1 (Homo sapiens), Q9GZV3; CHT-expressing cells; stronger effect = higher value; LV-AA mutant CHT in HEK293 cells; B-score at 10 µM; 310,000 compounds, 0.49% hits;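 active means initial fluorescence not abnormally high and integrated response B-score, plate-corrected, over 3 SD above library mean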
ANO1 block: TMEM16A chloride channel inhibitors, primary screen, cell-based, HTS; Anoctamin-1 (Mus musculus), Q8BHY3; HEK293 TMEM16A/YFP iodide influx fluorescence, ionomycin; normalized B-score (activity score, 25-100; higher = stronger inhibition) at 10 µM; 310,000 compounds, 1.2% hits; AID 588511, 2011;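 active means ratio plate-corrected score three or more library SD toward inhibition, starting fluorescence score within five deviations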;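 further: score derived from kinetic fluorescence span divided by baseline fluorescence per well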
CHT inh: inhibitors of human choline transporter CHT; 310,000 compounds, 0.86% hits; B-score at 10 µM; High affinity choline transporter 1 (Homo sapiens), Q9GZV3; CHT-expressing cells, membrane potential dye, choline response; stronger effect = lower value;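 active means B-score over 3 SD under the library average, and starting fluorescence ratio not unusually high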;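 further: choline stimulus applied at its EC90 after an EC20 pre-addition; B-score computed on integrated fluorescence ratio after choline addition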
TMEM16A reconf: TMEM16A chloride channel inhibitors, confirmation, cell-based, re-confirmation; shares compounds with ANO1 block; HEK293 TMEM16A/YFP-H148Q, iodide quench fluorescence; ionomycin added to raise cell calcium; inhibition, % at 10 µM; 2,300 compounds, 39% hits; AID 652189, 2013;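 active means mean duplicate percent inhibition, scaled so buffer wells are 0 and the reference blocker 100, over three buffer SD above buffer mean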
TMEM16A Ca cntr: calcium mobilization in TMEM16A/YFP HEK293 cells, confirmation, counter-screen for TMEM16A inhibitor project | Fluo4 calcium mobilization | 2,300 compounds, 2% hits | shares compounds with ANO1 block | calcium response (% of ionomycin), % at 10 µM;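 active means duplicate-averaged calcium signal over 20% of the ionomycin maximum, relative to buffer baseline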;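 further: each well's signal is peak minus trough fluorescence divided by its pre-addition baseline; 0% = buffer wells and 100% = ionomycin wells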
Parental YFP cnt: iodide YFP quench changes in parental YFP-HEK293, counter-screen for TMEM16A inhibitor project, cell-based | YFP ratio F(max-min)/F0 at 10 µM | 2,300 tested, under 10 active | shares compounds with ANO1 block | ionomycin;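 active means yellow fluorescent protein signal ratio exceeding the buffer control mean by over 5 SD of those controls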;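 further: ratio is mean of duplicate wells from kinetic YFP trace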
ClC-1 inh: ClC-1 chloride channel inhibition, selectivity assay for TMEM16A inhibitor project, cell-based, voltage-dependent ClC-1. shares compounds with ANO1 block. CHO ClC-1-YFP, iodide influx fluorescence quench; iodide control reads 0, buffer control 100. ratio percent, % at 10 µM. 2,300 tested, under 10 active;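 active means duplicate-mean ratio percent above the mean of iodide-only control wells, which defines zero, plus 5 of their SD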;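 further: higher percent means stronger block of ClC-1 iodide influx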
* marks the source's active call; other numbers are inactive results; i = inactive; x = not tested or not shown. An excerpt weighted towards active compounds, which were near 2.4% of everything screened.

SMILES	TMEM16A act	CHT allo act	ANO1 block	CHT inh	TMEM16A reconf	TMEM16A Ca cntr	Parental YFP cnt	ClC-1 inh
O=C(O)COc1ccccc1/C=C1\SC(=S)N(NC(=O)c2ccccc2O)C1=O	i	i	i	i	i	i	-0.849	19.0
Cc1coc2cc3oc(=O)c(CCC(=O)NC4CC4)c(C)c3cc12	i	i	i	i	x	x	x	x
Cc1cc(C)c2c(c1)-c1cc(C)nn1C(c1ccc3c(c1)OCO3)N2 (configuration not stated)	i	i	i	i	x	x	x	x
COc1ccccc1C(=O)N(Cc1nc(-c2ccc(Cl)cc2)no1)C(C)C	i	i	100*	i	i	i	-0.919	-3.0
CCn1nc(C)c(CNC(=O)c2cc(COc3ccc(F)cc3Cl)on2)c1C	i	i	25*	i	24.0%*	i	-1.06	-15.5
CCOC(=O)N1CCC(Nc2nc3ccccc3nc2NS(=O)(=O)c2ccc(Cl)cc2)CC1	i	i	i	i	31.5%*	i	-0.817	-144.0
COc1cccc(CN(C)C(=O)CNC(=O)c2sc3ccccc3c2Cl)c1OC	i	i	25*	i	i	i	-1.03	-2.5
CCN(CC)C(=O)Cn1c(=O)n(CC(=O)N2CCCCC2)c(=O)c2sccc21	i	i	i	i	x	x	x	x
CCN(CCNCC(O)COc1ccccc1C(C)C)c1cccc(C)c1 (configuration not stated)	i	i	i	i	33.5%*	i	-1.01	-15.5
NC(=O)c1ccc(NC(=O)CSc2nncn2-c2ccccc2)cc1	i	i	i	i	x	x	x	x
Oc1ccc(Cl)cc1CNC1CCCCC1	i	x	x	x	x	x	x	x
CC(=O)N(Cc1ccccc1)c1ncc2c(n1)c(=O)c(C#N)c1ccccn12	i	i	25*	i	i	i	-0.911	-7.5
C/C=C1\COC(C(=O)NCc2ccccc2)(C(F)(F)F)C=C1C=C(C)C (configuration not stated)	i	i	100*	i	i	i	-1.26	-13.0
CCN(Cc1ccccc1)C(c1ccc(C)cc1)c1nnnn1C(C)(C)CC (configuration not stated)	i	i	100*	i	i	i	-1.48	0.0
CC1=NN(c2ccccc2)C(=O)/C1=C/N(C)C	i	i	i	i	x	x	x	x
NS(=O)(=O)c1ccc(NCc2ccccc2OCc2ccc(F)cc2)cc1	i	i	100*	i	i	i	-0.928	-2.5
COc1ccc(C2=CSC3=NCCN23)cc1Cl	i	i	i	i	x	x	x	x
S=C(NCCc1ccc(Cl)cc1)Nc1ccc(Cl)cc1Cl	i	i	25*	i	i	i	-0.974	-12.0
Cc1ccccc1OCc1nc(-c2ccc(NC(=O)c3ccco3)cc2)no1	i	i	25*	i	i	i	-1.04	-10.5
N#CC1=C(N)NC(SCC(=O)O)=C(C#N)C12CCCC2	i	i	i	i	x	x	x	x
O=C(CSc1nc(-c2ccc(F)cc2)cs1)NCC1CCCO1 (configuration not stated)	i	x	x	x	x	x	x	x
CCCCc1cc(=O)oc2cc(C)cc(O)c12	i	i	i	i	x	x	x	x
O=C(Nc1ccn(Cc2cccc3ccccc23)n1)c1cccnc1	i	i	i	i	x	x	x	x
O=c1oc2ccccc2cc1-c1nc2c(s1)CCCC2	i	i	25*	i	i	i	-1.25	-7.5
CCN(c1ccccc1)S(=O)(=O)c1cc(C(=O)Nc2cccc(Cl)c2)ccc1F	i	i	100*	i	i	i	-1.16	-7.0
SMILES	TMEM16A act	CHT allo act	ANO1 block	CHT inh	TMEM16A reconf	TMEM16A Ca cntr	Parental YFP cnt	ClC-1 inh
CCCCCSc1nnc(-c2cc(Br)ccc2N)c(=O)[nH]1	i	i	25*	i	i	i	-1.16	-11.0
Cc1cccc(N2CCN(Cc3nc(-c4ccc(F)cc4F)oc3C)CC2)n1	i	i	i	i	x	x	x	x
CCCOc1cccc(-c2nc3ccccc3c(=O)o2)c1	i	i	i	i	x	x	x	x
CC(=O)c1ccc(NS(=O)(=O)c2ccc(CC(C)C)cc2)cc1	i	i	100*	i	53.5%*	i	-1.07	-5.5
O=S(=O)(Nc1ccccc1O)c1ccc(-c2ccccc2)cc1	i	i	100*	i	57.5%*	i	-1.06	-24.0
O=C1N(Cc2ccccc2F)c2ccccc2C12OCCCO2	i	i	100*	i	i	i	-1.14	-9.0
COc1ccc(S(=O)(=O)Nc2cccc(NC(C)=O)c2)cc1	i	i	25*	i	i	i	-0.839	-3.0
O=C(O)CCNS(=O)(=O)c1ccc2ccccc2c1	i	i	100*	i	i	i	-0.94	-4.5
COC(/C(=N/O)c1ccc(Cl)cc1)c1ccccc1 (configuration not stated)	i	i	100*	i	25.5%*	i	-1.28	-25.5
COc1ccc2oc3cc(C)[n+]([O-])c(-c4ccc(Br)cc4)c3c2c1	i	i	25*	i	21.5%*	i	-1.3	-11.5
O=C(CSc1ccc(Cl)cc1)N1CCN(c2ccc(Cl)cc2[N+](=O)[O-])CC1	i	i	100*	i	i	i	-1.13	-2.5
CC(=Nc1cccc(C)c1)c1sc2ccccc2c1O	i	i	i	i	i	i	-0.93	-9.5
O=C(Cn1nc(C(F)(F)F)c2c1CCCC2)NCc1ccco1	i	i	i	i	x	x	x	x

From PubChem
